Results on five molecules are retold here after PubChem BioAssay.

The nature of experiment [1]: optical density shifts of acrAB sulA E. coli – strain DRC41, OD650, 48 h, E. coli filamentation inducer project, primary screen (AID 1152).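 Also: E. coli MC1000 strain DRC41 lacking acrAB efflux pump and sulA.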 To be noted: higher = more signal, called active from +8 up or from −8 down.
Experiment [2] in a line: probe aLefty1 binding on compound microarray – biochemical, small-molecule microarray, 635/667 nm fluorescence, primary screen (AID 1153).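 Also: score merges spot fluorescence with signal-to-noise ratio from the scanned slide images.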 To be noted: higher = more signal.
Experiment [3] in a line: plasmodial surface anion channel blockers, osmotic lysis – cell-based, P. falciparum Indochina, OD700, 1 h, primary screen (AID 1154). To be noted: P. falciparum Indochina infected RBC osmotic lysis, higher = more signal, called active from +8 up or from −8 down.
Experiment [4] in a line: plasmodial surface anion channel blockers, osmotic lysis – cell-based, P. falciparum Indochina, OD700, 2 h, primary screen (AID 1155).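 Also: lysis reports solute entry through the parasite surface anion channel PSAC.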 To be noted: P. falciparum Indochina infected erythrocytes, higher = more signal, called active from +8 up or from −8 down.
Experiment [5] in a line: changes in parasitized red cell lysis, either direction – P. falciparum Indochina, OD700, 3 h, PSAC antagonist project, primary screen (AID 1156). To be noted: P. falciparum-infected erythrocytes, osmotic lysis, higher = more signal, called active from +8 up or from −8 down.
Experiment [6] is described as follows: plasmodial surface anion channel blockers, osmotic lysis – cell-based, P. falciparum Indochina, OD700, 18 h, primary screen (AID 1157). To be noted: P. falciparum Indochina infected erythrocytes, osmotic lysis OD700, 18 h; higher = more signal, called active from +8 up or from −8 down.
A short description of experiment [7]: S6 kinase pathway phospho-S6 level changes – cell-based, A549, cytoblot, luminescence, serum-stimulated, primary screen (AID 1158).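 Also: serum-stimulated A549 lung adenocarcinoma cells; signal is phosphorylated S6 detected by cytoblot immunostaining with HRP secondary.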 To be noted: 5 h, higher = more signal.
The target of experiment [8] is NADPH oxidase 2 (Homo sapiens) (UniProt P04839). Briefly: compounds shifting NOX2 Amplex Red fluorescence – cell-based, HEK293-NOX2, PMA-stimulated, NOX inhibitor project, primary screen (AID 1159). Also: test concentration not given here. To be noted: 45 min, higher = more signal, called active from +8 up or from −8 down.
Experiment [9] deals with NADPH oxidase 4 (Homo sapiens) (UniProt Q9NPH5). Briefly: compounds shifting NOX4 Amplex Red fluorescence – cell-based, HEK293-NOX4, tetracycline-induced, NOX inhibitor project, primary screen (AID 1160). To be noted: HEK293-NOX4, Amplex Red H2O2 fluorescence, 45 min; higher = more signal, called active from +8 up or from −8 down.
Experiment [10] deals with NADPH oxidase 5 (Homo sapiens) (UniProt Q96PH1). Briefly: compounds shifting NOX5 Amplex Red fluorescence – cell-based, HEK293-NOX5, NOX inhibitor project, primary screen (AID 1161). To be noted: HEK293-NOX5, ionomycin, 45 min, higher = more signal.
Experiment [11] in a line: compound effects on lung adenocarcinoma cell viability – A549, calcein-AM fluorescence, 48 h, basal, profiling panel (AID 1162). Also: test concentration not given here. To be noted: higher = more signal.
Experiment [12] in a line: compound effects on differentiated 3T3-L1 adipocyte viability – cell-based, 3T3-L1 adipocytes, calcein-AM fluorescence, 48 h, basal, profiling panel (AID 1163). Also: test concentration not given here. To be noted: 3T3-L1 adipocytes viability, higher = more signal.
Experiment [13] can be described thus: compound effects on hepatocellular carcinoma cell viability – HepG2, calcein-AM fluorescence, 48 h, basal, profiling panel (AID 1164). Also: test concentration not given here. To be noted: higher = more signal.
A short description of experiment [14]: compound effects on multiple myeloma cell viability – MM1S, calcein-AM fluorescence, 48 h, basal, profiling panel (AID 1165).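 Also: viability of MM1S multiple myeloma cells under basal unstimulated conditions; test concentration not given here.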 To be noted: higher = more signal.
The nature of experiment [15]: calcein-AM signal in unstimulated myeloma cells – cell-based, calcein-AM fluorescence, 48 h, PK04 Diversity Set, profiling panel (AID 1166).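 Also: cells grown under basal conditions without added stimulus; test concentration not given here.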 To be noted: RPMI8226 myeloma viability, higher = more signal.
Experiment [16] is described as follows: JC-1 mitochondrial signal, unstimulated HepG2 cells – cell-based, JC-1 fluorescence, 24 h, 100 nL compound, profiling panel (AID 1167). Also: test concentration not given here. To be noted: HepG2 mitochondrial potential, higher = more signal.
A short description of experiment [17]: JC-1 mitochondrial signal, unstimulated adipocytes – cell-based, JC-1 fluorescence, 3T3-L1 adipocytes, 24 h, 100 nL compound, profiling panel (AID 1168). Also: test concentration not given here. To be noted: JC-1 mitochondrial fluorescence, higher = more signal, called active from +8 up or from −8 down.
The nature of experiment [18]: JC-1 mitochondrial signal, unstimulated myeloma cells – cell-based, JC-1 fluorescence, RPMI8226, 24 h, 100 nL compound, profiling panel (AID 1169). Also: test concentration not given here. To be noted: JC-1 mitochondrial potential fluorescence, higher = more signal.
A short description of experiment [19]: JC-1 mitochondrial signal, unstimulated MM1S myeloma – cell-based, JC-1 fluorescence, 24 h, 100 nL compound, profiling panel (AID 1170). Also: test concentration not given here. To be noted: MM1S mitochondrial potential, higher = more signal.
Experiment [20] can be described thus: resazurin metabolic signal in A549 cells – cell-based, resazurin fluorescence, 24 h, PK04 Diversity Set, profiling panel (AID 1171). Also: test concentration not given here. To be noted: A549 viability, higher = more signal, called active from +8 up or from −8 down.

Structures are written as SMILES. Activity calls are given as the source filed them.

Chain of NADPH oxidase 2 (Homo sapiens) (P04839 whole entry, looked up): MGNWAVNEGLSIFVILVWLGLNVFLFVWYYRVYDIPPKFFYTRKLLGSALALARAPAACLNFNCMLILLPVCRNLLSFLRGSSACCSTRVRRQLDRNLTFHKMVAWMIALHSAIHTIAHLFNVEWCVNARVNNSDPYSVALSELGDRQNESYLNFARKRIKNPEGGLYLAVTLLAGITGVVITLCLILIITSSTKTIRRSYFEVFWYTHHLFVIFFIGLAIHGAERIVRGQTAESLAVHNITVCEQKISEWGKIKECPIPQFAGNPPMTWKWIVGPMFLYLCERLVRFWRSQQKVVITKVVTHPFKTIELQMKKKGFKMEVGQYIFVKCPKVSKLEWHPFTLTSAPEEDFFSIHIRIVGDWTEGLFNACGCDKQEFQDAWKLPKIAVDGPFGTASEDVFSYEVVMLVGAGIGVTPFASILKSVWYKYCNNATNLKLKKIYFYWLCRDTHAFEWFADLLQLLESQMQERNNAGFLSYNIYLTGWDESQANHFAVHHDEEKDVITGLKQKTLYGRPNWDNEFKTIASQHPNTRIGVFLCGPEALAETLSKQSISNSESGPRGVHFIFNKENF
Chain of NADPH oxidase 4 (Homo sapiens) (Q9NPH5 whole entry, looked up): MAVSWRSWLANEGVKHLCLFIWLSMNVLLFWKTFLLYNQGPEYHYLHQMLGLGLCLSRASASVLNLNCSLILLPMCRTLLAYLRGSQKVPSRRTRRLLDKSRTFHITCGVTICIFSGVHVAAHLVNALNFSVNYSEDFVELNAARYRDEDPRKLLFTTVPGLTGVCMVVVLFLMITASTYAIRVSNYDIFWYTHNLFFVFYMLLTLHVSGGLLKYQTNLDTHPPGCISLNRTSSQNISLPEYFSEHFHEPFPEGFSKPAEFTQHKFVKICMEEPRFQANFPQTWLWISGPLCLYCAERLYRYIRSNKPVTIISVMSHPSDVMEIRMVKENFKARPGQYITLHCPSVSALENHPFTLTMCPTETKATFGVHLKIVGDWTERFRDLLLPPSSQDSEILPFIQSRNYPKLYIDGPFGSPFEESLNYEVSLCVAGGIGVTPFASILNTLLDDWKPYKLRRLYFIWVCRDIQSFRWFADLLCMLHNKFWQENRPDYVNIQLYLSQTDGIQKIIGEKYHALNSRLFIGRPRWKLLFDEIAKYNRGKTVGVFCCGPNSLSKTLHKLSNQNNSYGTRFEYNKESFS
Chain of NADPH oxidase 5 (Homo sapiens) (Q96PH1 whole entry, looked up): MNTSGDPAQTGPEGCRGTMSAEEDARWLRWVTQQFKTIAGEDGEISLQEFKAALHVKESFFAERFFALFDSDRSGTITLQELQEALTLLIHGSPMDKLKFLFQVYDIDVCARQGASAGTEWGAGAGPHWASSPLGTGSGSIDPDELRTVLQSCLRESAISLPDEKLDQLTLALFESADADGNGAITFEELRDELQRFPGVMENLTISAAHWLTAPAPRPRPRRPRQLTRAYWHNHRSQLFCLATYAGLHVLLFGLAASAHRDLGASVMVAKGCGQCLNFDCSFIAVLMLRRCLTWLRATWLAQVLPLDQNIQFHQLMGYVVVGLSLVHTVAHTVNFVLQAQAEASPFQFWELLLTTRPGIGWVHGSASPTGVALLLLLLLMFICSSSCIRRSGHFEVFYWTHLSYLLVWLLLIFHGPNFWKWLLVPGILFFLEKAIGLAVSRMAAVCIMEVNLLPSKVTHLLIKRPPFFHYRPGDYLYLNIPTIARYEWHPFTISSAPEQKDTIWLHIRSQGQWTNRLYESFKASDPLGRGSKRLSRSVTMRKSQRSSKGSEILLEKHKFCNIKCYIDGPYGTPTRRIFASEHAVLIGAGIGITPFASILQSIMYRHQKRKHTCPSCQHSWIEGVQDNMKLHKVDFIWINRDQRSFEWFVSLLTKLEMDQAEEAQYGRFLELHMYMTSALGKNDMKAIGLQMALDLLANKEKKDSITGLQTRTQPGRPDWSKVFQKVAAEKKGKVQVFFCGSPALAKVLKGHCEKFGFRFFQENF

In the case of `C=CCN1C(=O)[C@]2(CC=C)N=C(c3ccc(OCCCO)cc3)O[C@@H]2c2ccccc21`, the z-score is 0.987 (inactive) in [1]; 33.2 (active) in experiment [3]; 34.2 (active) in experiment [4]; 2.64 (inactive) in experiment [5]; 10.6 (active) in [6]; -0.112 in experiment [7]. The z-score in experiment [8] was -1.13 (inactive); in experiment [9] it was 1.08 (inactive); in experiment [10], 1.09; in experiment [11], -1.23; in experiment [12], 0.931; in experiment [13], -1.82. Also, the z-score in experiment [14] is -3.48; in experiment [15], -3.86; in [16], -1.12; in experiment [17] it was 2.63 (inactive); in [18], -1.16; in experiment [19] it was -2.38. The z-score in experiment [20] was -1.95 (inactive). Further, the composite z-score in experiment [2] is 0.544.

As to `C[C@]12C(=O)N(CCCCCCO)[C@@H]3C(=O)N(c4ccc(Cl)cc4)CC=CC31O[C@@H]1/C=C\CCCOC(=O)C12` (stereo not given in full), the z-score in [1] was 1.64 (inactive); in experiment [3] it was 2.61 (inactive); in experiment [4] it was -1.32 (inactive); in experiment [5] it was -0.397 (inactive); in [6], -1.66 (inactive); in experiment [7], 0.654. Moreover, the z-score in experiment [8] was 1.12 (inactive); in experiment [9], 0.428 (inactive); in experiment [10], 2.22; in experiment [11] it was 0.41; in experiment [12], 1.23; in [13], 2.06. In addition, the z-score is 1.61 in experiment [14]; 0.0929 in [15]; 1.09 in experiment [16]; -0.317 (inactive) in [17]; 0.655 in experiment [18]; 0.411 in [19]. In addition, the z-score in [20] was -0.0459 (inactive). Besides, in [2], the composite z-score is -0.25.

As for `COc1ccc(NC(=O)O[C@H]2[C@H](OC(=O)Nc3ccc4c(c3)OCO4)[C@@H](OC(=O)Nc3ccc4c(c3)OCO4)[C@@H](OC)O[C@@H]2CO)cc1`, the z-score is 0.898 (inactive) in experiment [1]; 5.81 (inactive) in [3]; 1.13 (inactive) in experiment [4]; 0.081 (inactive) in experiment [5]; 0.521 (inactive) in experiment [6]; -0.182 in [7]. Also, the z-score in experiment [8] is -3.33 (inactive); in experiment [9], -0.666 (inactive); in [10], -2.16; in experiment [11], -1.11; in experiment [12] it was -0.0868; in [13], -1.67. Also, the z-score was -1.44 in experiment [14]; -0.7 in experiment [15]; 0.818 in experiment [16]; 0.533 (inactive) in [17]; -0.628 in experiment [18]; -0.786 in experiment [19]. Further, the z-score in experiment [20] is 0.441 (inactive). The composite z-score in experiment [2] worked out at 0.33.

With `COC(=O)[C@@]1(Cc2ccccc2)[C@H]2c3cc(C(=O)N4CCCC4)n(Cc4ccsc4Br)c3C[C@H]2CN1C(=O)c1ccccc1`, the z-score is -1.82 (inactive) in experiment [1]; 7 (inactive) in experiment [3]; 1.07 (inactive) in experiment [4]; 1.04 (inactive) in experiment [5]; 1.03 (inactive) in experiment [6]; -0.215 in experiment [7]. For the same molecule, the z-score is 0.0188 (inactive) in experiment [8]; 0.707 (inactive) in experiment [9]; -2.92 in experiment [10]; -0.991 in experiment [11]; 0.213 in experiment [12]; -0.248 in experiment [13]. Further, the z-score in [14] is -1.54; in experiment [15], -3.59; in [16], 1.6; in [17] it was -0.205 (inactive); in [18] it was -0.804; in experiment [19] it was -1.23. Further, in experiment [20], the z-score was -0.9 (inactive). Also, in [2], the composite z-score is 0.451.

As for `CC(=O)n1cc(C(O)C2C=CC3C(=O)N(c4ccccc4)C(=O)C3N2Nc2ccccc2)c2ccccc21` (stereo not given), the z-score in experiment [1] was -1.45 (inactive); in [3], 20.1 (active); in [4], 2.76 (inactive); in [5], 1.12 (inactive); in [6] it was -0.568 (inactive); in [7], 1.32. Also, the z-score in [8] was -3.07 (inactive); in [9], -4.86 (inactive); in [10] it was -4.68; in [11], -0.8; in experiment [12], 0.174; in experiment [13] it was 0.374. Moreover, the z-score is -1.06 in experiment [14]; -1.19 in experiment [15]; -2.16 in [16]; -0.349 (inactive) in experiment [17]; -0.502 in experiment [18]; -0.969 in experiment [19]. In addition, in experiment [20], the z-score was -1.05 (inactive). The composite z-score in experiment [2] came to 0.681.
